Results published in PubChem BioAssay (NCATS).
Several values for one entry are separate records, joined by “and”; a condition that tells them apart may be missing. Identical values can stand only once. Inconclusive results are not listed. Where a structure was tested more than once in an assay, its records may differ in their call. Values without a mark were called inactive. Activity calls are given as the source filed them. Calls come from the whole dose curve; as a rule, active = well fitted cell-killing curve with a large enough effect; inconclusive = small, poorly fitted or top-dose-only effect; inactive = flat fitted curve, though single readings scatter.

Test: Cellular viability qHTS for adrenocortical cancer (ACC) cell line SW-13 (AID 1963989); note: nearly all actives have a fitted effect of over 65% in size;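 for activity (max response): cells grown in serum-free medium with ITS supplement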
Details: SW-13 ACC cells viability, CellTiter-Glo, 48 h; activity (max response): active compounds read low
Text: PI: Naris Nilubol, MD Surgical Oncology Program, National Cancer Institute (NCI) National Institute of Health (NIH), Bethesda, Maryland Adrenocortical cancer (ACC) is a rare malignancy with poor survival outcomes and few treatment options. Currently, mitotane is the only FDA-approved therapy for ACC. Although adjuvant radiation therapy is rarely utilized, it has the potential to improve survival in select cases. Through a quantitative high-throughput drug screen (qHTS), we identified auranofin (AF), a thioredoxin reductase (TXNRD) inhibitor, as a promising candidate drug. This study aims to evaluate whether AF can enhance the efficacy of radiation therapy in the treatment of ACC. Two human ACC cell lines, SW-13 and NCI-H295R, were screened using the National Center for Advancing Translational Sciences (NCATS) Pharmaceutical Collection (NPC) and the Mechanism Interrogation PlatE (MIPE) library (~4,991 compounds). CellTiter-Glo (Cat # G7570, Promega, Madison, WI) was utilized to measure cell viability. Described herein are the results of the corresponding viability assay.
PROTOCOL TABLE (as described by Inglese J, Shamu CE and Guy RK. 2007) SEQUENCE No. (e.g., 1, 2, 3, etc.); […] (e.g., Cells, Incubation, Reagent, etc.); VALUE; DESCRIPTION. 1; Cells; 5 uL; white, solid-bottom, 1536-well tissue-culture treated plates. 2; Time; overnight culture at 37C with 5% CO2. 3; Compounds and control; 23 nL; Kalypsis pin tool (Wako USA) equipped with a 1536-well pin head to transfer to the assay plates. 4; Time; 48 hours; 37C with 5% CO2. 5; Reagent; 4 uL; CellTiter-Glo luminescent substrate mix. 6; Time; 20 min at room temperature. 7; Detection; Luminescence; ViewLux plate reader NOTES (numbers refer to Sequence numbers above) 1. SW13 cells were harvested from a T175 flask and resuspended in ITS-supplemented DMEM serum-free medium at a concentration of 300 000 cells/mL. Then 5 uL of resuspended cells were dispensed into each well of white, solid-bottom, 1536-well tissue-culture-treated plates using a multidrop combi dispenser. The plates were covered with stainless steel gasket lids. 2-3. The plates were cultured overnight at 37C with 5% CO2. Twenty-three nL of compounds (eight selected concentrations from the NPC / MIPE) or positive control (10 mM stock of bortezomib) in DMSO was transferred to each well of the assay plate using a pin tool (Kalypsys, San Diego, CA, USA). The final concentration of the compounds in the 5 uL assay volume ranged from 0.5 nM to 46 uM. 4-6. After 48 hours of incubation at 37C and 5% CO2, 4 uL of CellTilter-Glo luminescent substrate mix (Promega, Madison, WI, USA) was added to each well. Then the plates were incubated for 20 minutes at room temperature. 7. After incubation, luminescence was measured using a ViewLux plate reader (PerkinElmer, Waltham, MA, USA) with a clear filter was used to measure the number of metabolically competent cells. To determine compound activity in the qHTS assay, the titration-response data for each sample was plotted and modeled by a four-parameter logistic fit yielding IC50 and efficacy (maximal response) values. […] REFERENCES: Inglese J, Shamu CE and Guy RK, Reporting data from high throughput screening of small molecule libraries, Nature Chemical Biology, 2007, 3(8): 438-441. doi.org/10.1038/nchembio0807-438.
% is set by controls: 0 for no effect and ±100 for the full control effect.

| Compound | Potency | activity (max response) |
| --- | --- | --- |
| CC(C)(C)OC(=O)Nc1ccc(-c2cc(C(=O)NCCCCCCC(=O)NO)no2)cc1 | 15.8 µM (active) | – |
| COc1ncc(Nc2ncc(C(C)N3CCN(S(C)(=O)=O)CC3)cc2-c2nc(C)nc(N)n2)cc1F (stereo not given) | – | -11.9% |
| CN(C)c1cc(NC(=O)CNC(C)(C)C)c(O)c2c1C[C@H]1C[C@H]3[C@H](N(C)C)C(=O)C(C(N)=O)=C(O)[C@]3(O)C(=O)C1=C2O | – | -8.31% |
| Cc1cc(=O)oc2cc(O)ccc12 | – | -3.93% and 10.3% |
| C=CC(=O)Nc1cc(N2CCN(CC)CC2)ccc1Nc1cc(N(C)C(=O)Nc2c(Cl)c(OC)cc(OC)c2Cl)ncn1 | – | -15% |
| CCOc1ccc(C(=O)OCCN(CC)CC)cc1 | – | -4.6% |
| O=C(CCCCCCC(=O)N/N=C/c1ccc(N(c2ccccc2)c2ccccc2)cc1)NO | 28.2 µM (active) | – |
| CCC1=C[C@@H]2CN(C1)Cc1c([nH]c3ccccc13)[C@@](C(=O)OC)(c1cc3c(cc1OC)N(C)[C@H]1[C@@](O)(C(=O)OC)[C@H](OC(C)=O)[C@]4(CC)C=CCN5CC[C@]31[C@@H]54)C2 | 0.143 µM (active) | -91.8% |
| Cc1cccc(-c2[nH]c(C(C)(C)C)nc2-c2ccc3c(c2)OCO3)n1 | 7.94 µM (active) | – |
| NCCNCCNCCN | – | 13.6% |
| O=c1cc(N2CCOCC2)oc2c(-c3cccc4c3sc3ccccc34)cccc12 | 25.1 µM (active) | – |
| Cc1cnc(-c2cnc(NCCNc3ccc(C#N)cn3)nc2-c2ccc(Cl)cc2Cl)[nH]1 | – | 4.03% |
| O=C([O-])C[O-].[Pt+2] | – | -1.3% |
| CC(=O)Oc1ccccc1C(=O)O | – | 9.69% and -6.24% |
| CCCCOC(=O)NS(=O)(=O)c1sc(CC(C)C)cc1-c1ccc(Cn2ccnc2)cc1 | 28.2 µM (active) | – |
| O=C(/C=C/c1ccc(O)c(O)c1)O[C@@H]1C[C@@](OC(=O)/C=C/c2ccc(O)c(O)c2)(C(=O)O)C[C@@H](O)[C@@H]1O | – | 4.38% |
| CC(NN)c1ccccc1 (stereo not given) | – | -4.01% |
| N[C@@H](C(=O)N[C@@H]1C(=O)N2C(C(=O)O)=C(Cl)CS[C@H]12)c1ccccc1 | – | 7.53% |
| c1ccc2c(c1)CCCC2C1=NCCN1 (stereo not given) | – | 5.7% |
| Cc1cc(NS(=O)(=O)c2ccc(N)cc2)nc(C)n1 | – | 9.61% |

| Compound | Potency | activity (max response) |
| --- | --- | --- |
| Clc1ccc(-c2nc3sccn3c2/C=N/OCc2ccc(Cl)c(Cl)c2)cc1 | – | 3.29% |
| NS(=O)(=O)c1cc(C2(O)NC(=O)c3ccccc32)ccc1Cl (stereo not given) | – | 17.7% |
| O=C([C@@H](Cc1cccc(C(F)(F)F)c1)NS(=O)(=O)c1cc(F)c2c(c1)CCNC2)N1CCCC1 | – | -8.82% |
| C#CCN[C@@H]1CCc2ccccc21 | – | 3.89% and -12.7% |
| CC(C)(C)CC(C)(C)c1ccc(OCCOCC[N+](C)(C)Cc2ccccc2)cc1 | 5.17 µM (active) | – |
| COc1ccnc(CS(=O)c2nc3ccc(OC(F)F)cc3[nH]2)c1OC (stereo not given) | – | -15.5% and -5.64% |
| O=c1cc(CN2CCOCC2)occ1OCCCCCSc1ccnc2cc(C(F)(F)F)ccc12 | 15.8 µM (active) | – |
| CCOC(CN1CCN(CC(C)C(=O)c2ccccc2)CC1)c1ccccc1 (stereo not given) | – | -8.86% |
| CCC(C(=O)OCCOCCN(CC)CC)c1ccccc1 (stereo not given) | – | -6.83% |
| Cc1cc(Nc2ncc3c(n2)N(C)C(=O)N(c2cc(NC(=O)c4cccc(C(F)(F)F)c4)ccc2C)C3)n(C)n1 | 0.355 µM (active) | – |
| CC(=O)c1ccc(OCC(=O)N2CCCCC2)cc1 | – | 7.54% |
| Cc1cc(N2CCOCC2)ccc1Nc1nc(NC2CCCCC2)c2[nH]cnc2n1 | 25.1 µM (active) | – |
| CC(C(=O)O)c1ccc2c(c1)[nH]c1ccc(Cl)cc12 (stereo not given) | – | -19.1% |
| OC1CCC(Oc2cccc3cnc(Nc4ccc5nc[nH]c5c4)nc23)CC1 (stereo not given) | 7.94 µM (active) | – |
| CNC(=O)c1nn(C)c2c1C(C)(C)Cc1cnc(Nc3ccc(N4CCN(C)CC4)cc3)nc1-2 | 5.01 µM (active) | – |
| Cc1ccc(NC(=O)C2(c3ccc4c(c3)OC(F)(F)O4)CC2)nc1-c1cccc(C(=O)O)c1 | – | 4.62% |
| C[C@H]1O[C@@H](O[C@H]2[C@@H](O)C[C@H](O[C@H]3[C@@H](O)C[C@H](O[C@H]4CC[C@@]5(C)[C@H](CC[C@@H]6[C@@H]5C[C@@H](O)[C@]5(C)[C@@H](C7=CC(=O)OC7)CC[C@]65O)C4)O[C@@H]3C)O[C@@H]2C)C[C@H](O)[C@@H]1O | 0.0708 µM (active) | – |
| Fc1ccc([C@@H]2CCNC[C@H]2COc2ccc3c(c2)OCO3)cc1 | – | -15.4% |
| Nc1ccc(C(=O)N2CC3CC(CN(Cc4ccccc4)C3)C2)cc1 | – | 7.04% |
